Sampled rows, rich in hits. Any-hit rate of the full collection: about 2.8%.
bovine MsrA act: activates bovine MsrA enzyme | purified bovine MsrA, absorbance read-out | activation, % at 10.6 µM | 360,000 tested, 0.3% active; in the data active = activation above about 7.5%;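 also: 0% = vehicle and 100% = reference activator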
HGIII-sPLA2 inh: Inhibits HGIII-sPLA2 liposome hydrolysis, primary screen. Q9NZ20. QFRET BODIPY PC-A2 liposome hydrolysis, fluorescence. inhibition, % at 12.2 µM. 370,000 tested, 0.56% active. AID 743126;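 active = inhibition above mean plus 3 SD of compounds lying within the high and low control bounds, cut at about 19% in these data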;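 also: 0% = median of test compound wells and 100% = no enzyme DMSO wells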
Target sequence (Q9NZ20 whole entry, looked up): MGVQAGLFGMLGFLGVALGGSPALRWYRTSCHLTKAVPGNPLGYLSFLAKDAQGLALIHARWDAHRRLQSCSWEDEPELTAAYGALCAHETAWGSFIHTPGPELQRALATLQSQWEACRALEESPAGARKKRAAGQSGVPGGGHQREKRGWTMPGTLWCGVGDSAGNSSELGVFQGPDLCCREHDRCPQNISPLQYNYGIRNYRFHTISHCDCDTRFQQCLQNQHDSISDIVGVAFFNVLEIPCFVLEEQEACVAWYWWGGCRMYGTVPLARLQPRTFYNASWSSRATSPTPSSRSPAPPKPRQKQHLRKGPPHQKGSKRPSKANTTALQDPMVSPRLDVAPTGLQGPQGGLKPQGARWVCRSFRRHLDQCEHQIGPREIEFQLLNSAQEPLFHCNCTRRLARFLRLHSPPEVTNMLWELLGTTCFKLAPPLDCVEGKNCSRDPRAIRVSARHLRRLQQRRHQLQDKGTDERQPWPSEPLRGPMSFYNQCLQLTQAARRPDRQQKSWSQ
rCAG RNA binder: r(CAG) repeat RNA binding | inhibition, % at 3 µM | AID 651821 | TO-PRO-1 dye displacement fluorescence | 370,000 tested, 1.3% active;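 active = inhibition above the plate cutoff, the mean of all test compounds on that plate plus 3 SD, cut at about 35% in these data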;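 also: 0% = DMSO alone and 100% = 100 µM mitoxantrone as full dye displacement; higher means more dye released from RNA so lower well fluorescence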
MsrA inhibitor: inhibitors of bovine MsrA | purified bovine MsrA, absorbance read-out | inhibition, % at 15.5 µM | 360,000 tested, 0.75% active | AID 651718;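 also: 0% = vehicle wells with enzyme and 100% = reference inhibitor wells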
MsrA conf: bovine MsrA inhibition, confirmed; shares compounds with MsrA inhibitor; purified bovine MsrA, absorbance read-out; inhibition, % at 15.5 µM; 2,300 tested, 41% active; AID 651822;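 also: coupled to thioredoxin reductase with NADPH and selenocystamine and DMSO as substrate; 0% = vehicle only and 100% = full effect of reference inhibitor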
Numbers without * were called inactive; · = no result shown; ! = not active in a repeat. Rule as the data show it, unless noted: active = inhibition above about 4.5%; inactive = the rest.

SMILES	bovine MsrA act	HGIII-sPLA2 inh	rCAG RNA binder	MsrA inhibitor	MsrA conf
Cc1ccc(/C=N/Nc2nncc(-c3ccccc3)n2)o1	-18	1	1	5.8*	5.4*
Cc1ccc(/C=N/n2c(C3CCCCC3)n[nH]c2=S)cc1	0	9	16	7.8*	4
NC(=O)C(C(=O)/C=C/c1ccc(Cl)cc1)=C1SCCS1	-4	5	3	2	·
Cc1oc2c(CN3CCOCC3)c(O)ccc2c(=O)c1-c1ccc(Cl)cc1	-11	-5	-7	5.3*	1
O=c1[nH]c2ccc(S(=O)(=O)Nc3ccc(Cl)cc3)cc2o1	-4	-21	4	-1	·
COc1ccc(C2C(C#N)=C(N)Oc3c2sc2nc(C)cc(C)c32)cc1 (configuration not stated)	-1	-2	8	9.2*	2
O=C(O)Cc1c[nH]c2ccccc12	3	5	-1	0	·
CC(C)c1ccc(NC2CCCN(C(=O)c3cnsn3)C2)cc1 (configuration not stated)	0	5	-6	-1	·
C=CCN1C(c2ccccc2)=CS/C1=C(\C#N)c1nnc2n1CCCCC2	-6	4	-7	4.8*	3
Cc1c(Cc2ccc3c(c2)OCO3)sc(NC(=O)c2cccc3ccccc23)c1C(N)=O	-3	1	10	0	·
CC(=O)NS(=O)(=O)c1ccc(NC(=O)c2cc(-c3cccs3)nc3ccccc23)cc1	-15	-15	14	0	·
O=C(NCCc1ccccc1)c1cccc2c1C(=O)c1ccc(N3CCOCC3)cc1S2(=O)=O	-2	-4	-3	0	·
CC(C)(C)NCC(O)CON=C1c2ccccc2-c2ccccc21 (configuration not stated)	-1	2	9	-1	·
CNC(=O)c1cc2ccc(OC)cc2oc1=O	-4	-1	-2	5.2*	5.7*
COc1cc(/C=N/N=C/c2cc(OC)c(O)c(OC)c2)cc(OC)c1O	-11	2	-3	6.0*	5.8*
Oc1ccc(Cl)cc1/C=C/c1ccc2cccc(O)c2n1	-1	-8	32	1	·
O=C(O)CNC(=O)CC1S/C(=N/N=C/c2ccccc2O)NC1=O (configuration not stated)	-7	5	-1	7.5*	4
O=[N+]([O-])c1ccc(Cl)c(-c2ccc(/C=N/n3cnnc3)o2)c1	-9	1	2	5.2*	6.0*
CCOC(=O)C(=CNc1cccc(N)n1)C(=O)OCC	-4	-1	-3	6.5*	4.8*
O=C(O)c1ccccc1C(=O)Nc1ccc(Nc2ccccc2)cc1	-3	8	16	1	·
CCC(C)C(NS(=O)(=O)c1ccc(C)cc1)C(=O)N1CCOCCOCCOCC1 (configuration not stated)	-2	4	-7	0	·
COC(=O)C(CCSC)NC(=O)c1cc2c(n(-c3ccc(C)cc3)c1=O)CCCC2=O (configuration not stated)	-10	-8	-6	5.5*	0
CN(C)CCCN1CC(=O)N2[C@@H](Cc3c([nH]c4ccccc34)C2(C)C)C1=O	-2	-7	-5	-1	·
Cc1ccc(-c2nn(-c3ccccc3)cc2C2CC(c3cccs3)=NN2C(=O)CCC(=O)O)cc1 (configuration not stated)	-4	12	15	0	·
Nc1cc(N)nc(SCC(=O)NCCC2=CCCCC2)n1	-3	0	2	0	·
SMILES	bovine MsrA act	HGIII-sPLA2 inh	rCAG RNA binder	MsrA inhibitor	MsrA conf
O=c1c2ccccc2nc(/C=C/c2cc(Br)ccc2O)n1CCO	-2	-14	9	0	·
O=Cc1ccc(-c2cccc(C(=O)O)c2)o1	-3	2	-1	4.7*	2
O=C(NCc1ccco1)/C(=C/C=C\c1ccccc1)NC(=O)c1ccc(Br)o1	-6	5	10	5.0*	4
COc1cccc(/C=N/Nc2ncnc(Cl)c2N)c1O	-7	11	9	5.7*	5.2*
CC1(C(=O)NS(=O)(=O)c2ccc(Br)cc2)CCN1C(=O)CC1CCCCC1 (configuration not stated)	-9	-1	19	1	·
CCc1noc(C)c1C(=O)Nc1nc(-c2cc(C)ccc2C)c(C)s1	-15	1	0	18*	21*
Cc1ccc(S(=O)(=O)n2cnc3cc([N+](=O)[O-])ccc32)c(C)c1	-5	1	-3	1	·
Cc1ccc(S(=O)(=O)N2[C@@H](c3ccc(Cl)c(Cl)c3)C(C(=O)O)=C[C@H]2C(C)(C)C)cc1	-2	·	·	·	·
CCNC(=S)NNC(=O)c1cc(-c2ccccc2C)nc2ccccc12	-2	·	·	·	·
CC(=O)Nc1ccc(S(=O)(=O)N2CC(=O)NC(=O)C2)cc1	-2	2	-1	-1	·
CC1CN(CC(O)c2ccc(Br)cc2)CCO1 (configuration not stated)	-6	13	1	1	·
N#C/C(=N\Nc1ccccc1)C(=N)N1CCOCC1	-10	14	-1	5.1*	2
O=C1C=C(c2cccc(CO)c2)C[C@@H](c2ccc(Cl)cc2)C1	-2	-6	-5	0	·
O=S(=O)(N/N=C\c1ccc(-c2ccccc2Cl)o1)c1ccccc1	-4	-11	32	4.9*	3
COc1ccc(O)c(/C=N/NC(=S)NCCc2ccccc2)c1	-8	18	15	0	·
COc1ccc(/C=C/C(=O)C2(O)CCCCC2)cc1OC	-6	-3	-3	5.3*	4
CN(C(=O)CSc1nc(O)cc(=O)n1-c1ccccc1F)c1ccccc1	-2	-11	10	0	·
COc1ccccc1C(=O)N/C(=C\c1cn(C)c2ccccc12)C(=O)NCCCN1CCOCC1	-6	4	-4	5.3*	4
CCC(C)(c1ccc(C=O)s1)c1ccc(C=O)s1	-6	-14	3	0	·
COc1ccc2cc3[n+](cc2c1OC)CCc1cc2c(cc1-3)OCO2	-7	4	9	6.6*!	5.4*
Cc1ccnc(NS(=O)(=O)c2cc(C(F)(F)F)ccc2Cl)c1	·	-5	4	0	·
CCCCOc1ccc(/C(O)=C2/C(=O)C(=O)N(CCN(C)C)C2c2ccc(O)c(OC)c2)cc1 (configuration not stated)	-2	-5	8	8.1*	0
O=C(/C=C/c1cccs1)Nc1nccs1	-6	4	-5	6.4*	7.2*
CC1(C)S/C(=N/N=C/c2ccco2)NC1=O	-14	-1	5	5.9*	5.5*
O=C1c2ccccc2C(=O)C1c1ccc(O)cc1	-5	-10	4	4.9*	3
c1ccc(Nc2nc3ccccc3n3nnnc23)cc1	-2	-7	3	8.1*	4.9*
CC(=O)OC(=C(OC(C)=O)c1ccccc1)c1ccccc1	-2	4	0	5.8*	6.0*
COC(=O)C1=C(C)NC(=S)N(C(C)=O)C1c1ccc(OC)c(OC)c1 (configuration not stated)	-5	14	-4	4.7*	3
Cc1noc(C)c1NC(=O)N(C)C[C@H]1Oc2ccc(NC(=O)NC(C)C)cc2C(=O)N([C@H](C)CO)C[C@H]1C	-13	3	0	1	·
